High-throughput results (PubChem)
A selection: hits, their analogues and other compounds. The true share with any hit is near 21%.
IL1B secr inh: qHTS for Inhibitors of Inflammasome Signaling: IL-1-beta AlphaLISA Primary Screen. THP-1 LPS/ATP IL-1B secretion, AlphaLISA, 16 h; active compounds read low. activity change, % at 57.5 µM. actives 4.7% (n = 360,000). AID 743279, 2014; in the data active = activity change below about -50%; inconclusive = mostly about -30% to -49%; also: % is scaled to controls: 0 for no effect and ±100 for the full control effect
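THP-1 cells pretreated 1 hr with compounds (up to 57.5 uM final), then stimulated with LPS (250 ng/mL final) plus ATP (1.25 mM final); secreted IL-1B measured by AlphaLISA after 16 hr, decreased signal indicating inhibition.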
DRD3 antagonist: qHTS of D3 Dopamine Receptor Antagonist: qHTS; D(3) dopamine receptor (Homo sapiens), P35462; D3R cells, DiscoveRx beta-arrestin luminescence, antagonist mode; active compounds read low; max response, negative = inhibition, %; actives 2.5% (n = 360,000); in the data active = max response below about -50%; inconclusive = no clear call, values can overlap the other calls; also: % is scaled to controls: 0 for no effect and ±100 for the full control effect
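Cells expressing the human receptor were seeded at 1500 cells/well, incubated overnight at 37 degrees C in 5% CO2, then exposed to library compounds with dopamine controls for 90 minutes at 37 degrees C before luminescent detection.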
ClpP mod: qHTS Assay for Activators of ClpP | purified B. subtilis ClpP, FRET peptide cleavage, 20 min | Potency, µM (top dose mostly 57.5 µM), for the others: at the top dose activity change, negative = active | actives 1.9% (n = 340,000) | AID 651965, 2013; active = well fitted falling curve with a large enough effect; inconclusive = small, poorly fitted or top-dose-only effect; inactive = no such curve, though single readings can be large or run the other way; also: potency is read from the fitted curve at half-maximal effect; the source files actives as falling curves though it sought activators and does not explain the sign; nearly all actives have a fitted effect of over 65% in size
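Purified B. subtilis ClpP, 10 microg/mL final in Tris/HCl pH8 with KCl, BSA, glycerol and Tween-20, cleaved an Abz/nitrotyrosine-quenched decapeptide. Fluorescence (ex 320, em 430) was read at 0 and 20 min at room temperature. Delta was normalized to 5.8 microM ADEP and DMSO/no-enzyme controls.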
TDP1 cell CPT: qHTS for Inhibitors of human tyrosyl-DNA phosphodiesterase 1 (TDP1): qHTS in cells in presence of CPT | chicken DT40 Tdp1-/-;hTDP1 cells + 20 nM CPT, ATP luminescence, 48 h | Potency, µM (titrated, usually from 46.2 µM), for inactives: top-dose activity change, negative = growth inhibition, usual class: inhibitors | actives 12% (n = 420,000) | AID 686979, 2013; also: potency is read from the fitted curve at half-maximal effect; % is scaled to controls: 0 for no effect and ±100 for the full control effect; nearly all actives have a fitted effect of over 55% in size
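Cell growth measured by CellTiter-Glo luminescence after a minimum 48 h, 37 C compound exposure with 20 nM CPT in Tdp1-knockout DT40 cells stably expressing hTDP1, seeded 400/well; qHTS titration format.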
TDP1 cell noCPT: qHTS for Inhibitors of human tyrosyl-DNA phosphodiesterase 1 (TDP1): qHTS in cells in absence of CPT; DT40 Tdp1-/- hTDP1 cells, no CPT, ATP luminescence, 48 h; Potency, µM (series often up to 46.2 µM), for inactives: at the top dose activity change, negative = growth inhibition, most hits filed as inhibitors; actives 15% (n = 420,000); also: potency is read from the fitted curve at half-maximal effect; % is scaled to controls: 0 for no effect and ±100 for the full control effect; nearly all actives have a fitted effect of over 55% in size
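Compound effects on proliferation are scored in DT40 Tdp1-/-;hTDP1 cells in the absence of CPT. ATP levels (CellTiter-Glo luminescence) are recorded after a ≥48 hr, 37 °C incubation.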
DRD3 agonist: qHTS of D3 Dopamine Receptor Agonist: qHTS; D3R DiscoveRx beta-arrestin cells, luminescence, 90 min; max activation, %; actives 0.58% (n = 410,000); AID 652048, 2013; in the data active = max activation above about 30%; also: 0% is about no effect
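Agonist mode: compounds and dopamine controls were applied to plated cells for 90 min at 37 degrees C after an overnight attachment at 1500 cells/well. Luminescent read-out followed 30 - 60 minutes at room temperature with DiscoveRx detection reagent.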
* = called active by the depositor; ? = inconclusive; . = no result shown; [ ] = dose if it differs, or a comment. Unless noted, calls follow the shape of the dose curve; as a rule, active = well fitted inhibition curve with a large enough effect; inconclusive = small, poorly fitted or top-dose-only effect; inactive = flat fitted curve, though single readings scatter.

SMILES	IL1B secr inh	DRD3 antagonist	ClpP mod	TDP1 cell CPT	TDP1 cell noCPT	DRD3 agonist
Cc1cc(C)cc(C(=O)N2CCN(c3ccccn3)CC2)c1	11.8	5.7	.	6.3%	-4.4%	11.7
COc1cccc(CNc2nc3ccccc3n2CCN2CCCCC2)c1	-9.6	?	0.8%	12.6µM*	?	-42.4
O=C(NCCc1csc(-c2cccnc2)n1)c1ccc(F)c(F)c1	.	.	-1.4%	.	.	-13.5
COc1ccc(Br)cc1CNC(=O)Cn1nc(C)n2c(cc3cc(F)ccc32)c1=O	.	.	-12.2%	?	?	3.6
Cc1nn2c(SCC(=O)c3cccs3)cc(C(C)(C)C)nc2c1-c1ccccc1	26.2	47.4	-3.1%	?	?	26.2
CCCn1c2ccccc2c2cnn(CC(=O)O)c(=O)c21	3.3	-5.7	-1.0%	-3.1%	-5.6%	-6.4
O=C(C[n+]1ccccc1)c1ccc(I)cc1	.	.	-1.9%	-19.6%	?	.
CCN(CC)CCCNC(=O)Cn1ncc2c3ccccc3n(Cc3ccccc3)c2c1=O	.	.	?	5.7%	-9.8%	-4.3
COc1ccc(/C=C/C(=O)NCCc2c[nH]c3ccccc23)cc1OC	-12.2	-12.3	-7.9%	?	?	0.2
CCOC(=O)c1[nH]c(C)c(C(=O)c2ccc(C)cc2)c1C	3.2	-10.3	-0.8%	2.31µM*	2.06µM*	-5.8
Cc1cc2nc3c(nc2cc1C)C(O)=C3O	-3.1	4.9	-2.8%	?	?	3.7
COc1ccc(-c2ccc(=O)[nH]n2)cc1	-3.3	11.2	-4.5%	-2.2%	-2.0%	-3.7
CN(c1ccccc1)S(=O)(=O)c1ccc(NC(=O)c2ccccc2)cc1	?	6.2	-4.2%	-21.6%	?	-14.7
COc1ccc(OC(C)C(=O)Nc2ccc([N+](=O)[O-])cc2)cc1 (stereo unspecified)	0.0	3.6	.	?	20.6µM*	-7.1
COC(=O)c1cc(NC(=O)CC2SC(=Nc3ccccc3)N(CCc3c[nH]c4ccccc34)C2=O)cc(C(=O)OC)c1 (stereo unspecified)	-14.1	4.6	-0.5%	16.4µM*	?	-0.2
CCOC(=O)Cn1c(=O)n(C2CCCCC2)c2nc(-c3ccc(CC)cc3)nc(C(N)=O)c21	.	.	?	.	.	0.0
O=C(c1ccc(Cl)cc1)c1cccc(O)c1	-6.5	-18.9	-1.9%	?	?	-15.7
Cc1noc(-c2ccc(-c3noc(-c4cccc(F)c4)n3)cc2)n1	.	.	-0.5%	-13.1%	4.4%	-13.2
O=C(Cc1ccccc1)Nc1sc2c(c1C(=O)Nc1ccccc1Cl)CCC2	.	.	-5.4%	0.2%	-14.7%	6.6
Cc1ccc(S(=O)(=O)NC2CC(C)(C)NC(C)(C)C2)cc1	14.4	14.0	-0.6%	6.7%	-6.9%	5.8
Clc1ccccc1Cc1cn2cc(-c3ccccc3)nc2s1	.	.	-1.6%	?	?	0.6
COc1ccc(-c2ccc3c(c2)c(Sc2ccccc2)c(-c2cc(OC)cc(OC)c2)n3C)cc1	29.2	0.0	-17.8%	-2.0%	-16.9%	-5.4
O=C(CCCc1nc(-c2ccco2)no1)Nc1ccccc1[N+](=O)[O-]	.	.	-1.5%	-3.7%	-21.2%	-11.1
OC(Cc1ccnc2ccccc12)C(Cl)(Cl)Cl (stereo unspecified)	8.4	13.2	.	?	10.3µM*	13.3
O=C(COc1ccccc1C(=O)c1cnn(-c2ccccc2)c1)Nc1ccccc1	21.7	19.7	-2.0%	?	14.6µM*	16.1
SMILES	IL1B secr inh	DRD3 antagonist	ClpP mod	TDP1 cell CPT	TDP1 cell noCPT	DRD3 agonist
CN(Cc1ccccc1)C(=O)Cn1ncc2c3ccccc3n(Cc3cccc(Cl)c3)c2c1=O	.	.	?	?	?	-2.3
COc1ccc(Cl)cc1C(=O)CSc1nnnn1C1CCCCC1	-5.1	-5.1	-0.6%	?	18.4µM*	-4.8
Cc1nc([N+](=O)[O-])c(Sc2nc3ccccc3[nH]2)n1Cc1ccccc1	-105.3*	-5.0	0.9%	8.2µM*	11.6µM*	-4.5
COc1ccc(CNC(=O)CCn2cccn2)cc1	.	.	-1.6%	-1.2%	-7.2%	1.7
CN1CCN(c2ccc(CNC(=O)C3(C)Cc4c(-c5ccc6c(c5)OCO6)ccnc4O3)cc2)CC1 (stereo unspecified)	?	?	4.2%	?	14.6µM*	-11.9
COc1ccc(-c2nn(-c3ccccc3)cc2/C=N/Nc2ccc(S(N)(=O)=O)cc2[N+](=O)[O-])cc1OC	15.7	?	.	-25.5%	?	-17.0
O=C(CN1CCN(c2cccc(Cl)c2)CC1)NC1CCCc2ccccc21 (stereo unspecified)	-73.3*	-7.3	.	?	?	-4.7
C[C@@H]1CN([C@@H](C)CO)C(=O)c2cc(NC(=O)Nc3ccccc3)ccc2O[C@@H](C)CCCCO[C@H]1CN(C)C(=O)Nc1ccc(C(F)(F)F)cc1	?	10.0	-7.7%	?	?	6.5
CCN(CC(=O)N1CCOCC1)S(=O)(=O)c1ccc(F)cc1	0.7	-3.3	.	5.7%	-0.6%	-1.7
CC(Sc1ncnc2ccccc12)C(=O)Nc1ccc2c(c1)OCCO2 (stereo unspecified)	-11.9	0.0	-2.7%	14.6µM*	13µM*	4.4
CN(C)S(=O)(=O)c1cccc(NC(=O)COc2ccccc2C(=O)Nc2ccccc2)c1	?	37.2	-13.7%	18.4µM*	9.2µM*	5.6
COc1ccc(C(=O)N(Cc2nc(-c3ccc(C)cc3)no2)C2CCCCC2)cc1OC	-67.0*	-28.2	-1.7%	?	?	-25.0
CC(=O)c1cn(CC(=O)NCc2ccc3c(c2)OCO3)c2ccccc12	13.8	24.9	-1.4%	13µM*	13µM*	-3.7
CN(C(=O)Nc1cccc(C(F)(F)F)c1)C1CCCCC1	4.9	1.6	.	-0.4%	0.0%	3.2
CC(O)CCC(=O)NCCNC(=O)CCC(C)O (stereo unspecified)	7.5	-4.7	-0.5%	25.9µM*	?	-2.1
Cc1ccc(O)c(-c2n[nH]c3c2C(c2ccccc2F)N(Cc2ccco2)C3=O)c1 (stereo unspecified)	.	.	-2.0%	?	20.6µM*	9.3
Cc1cc(C)n(C(C)CC(=O)NCc2ccc(Cl)cc2)n1 (stereo unspecified)	.	.	-0.3%	2.7%	-11.9%	-3.1
O=C(Nc1cc(F)ccc1F)N1CCC(CN2CCCC2)CC1	.	.	-0.8%	-4.5%	-11.2%	2.9
